# Screening results (PubChem BioAssay)
# The list is not random: actives were taken first. Their share in the collection is about 2.5%.
# ULK1 primary = ULK1 kinase inhibitors, primary screen, biochemical, AlphaScreen; Serine/threonine-protein kinase ULK1 (Homo sapiens), O75385; AlphaScreen Atg13 phosphorylation by ULK1, luminescence; inhibition, % at 5.96 µM; hit rate 1.9% among 30,000; AID 1259251, 2017; in the data active = inhibition above about 43%;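 also: 0% = median of compound wells and 100% = no enzyme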
# ASK1 inh = ASK1 kinase inhibitors, primary screen, biochemical, AlphaScreen; Mitogen-activated protein kinase kinase kinase 5 (Homo sapiens), Q99683; AlphaScreen MKK6 phosphorylation by ASK1, luminescence; inhibition, % at 7.44 µM; hit rate 0.99% among 22,000; AID 1159602, 2016; in the data active = inhibition above about 35%;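 also: 0% = median of compound wells and 100% = no enzyme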
# Starred values were filed as active, the others as inactive; . = not tested or not shown; ! = repeats disagree.
SMILES,ULK1 primary,ASK1 inh
NC(Cc1ccccc1)c1nc2ccc(-c3cncc4ccccc34)cc2[nH]1 (stereo not drawn),57*,4
CC(C)n1cc(-c2ccc3cnc(Nc4ccc(-n5cnc(N6CCOCC6)n5)cc4)nc3c2Cl)cn1,53*,3
c1ccc(Oc2ccc(Nc3nc(N4CCOCC4)nc4c3ncn4-c3ccsc3)cc2)cc1,2,24
c1ccc(OCCNc2nc(-c3ccc(N4CCOCC4)nc3)nc3c2ncn3C2CCCCC2)cc1,8,-11
c1ccc(-c2nc(-c3ccncc3)cc(N3CCN(c4ccccn4)CC3)n2)nc1,-4,.
FC(F)(F)c1ccc(Nc2nc3ncnc(NC4CC4)c3[nH]2)cc1,4,-5
Cc1cc(N)nc(-c2ccc(C(=O)NC3CC3)cc2)n1,56*,3
O=C1CCCN1CCn1cnc2c(NCCc3ccc(O)cc3)nc(N3CCCC3CO)nc21 (stereo not drawn),0,11
CNC(=O)c1ccccc1Nc1cc(Nc2ccc(C(=O)N3CCOCC3)cn2)ncc1C(F)(F)F,86*,8
CC(=O)Nc1ccccc1,58*,.
Cc1cnc(Nc2nccc3ccccc23)nc1Nc1ccc(N2CCOCC2)cc1,46*,13
CC(C)n1cnc2c(Nc3ccc(N4CCOCC4)cc3)nc(Nc3ccccn3)nc21,69*,22
CNC(=O)c1ncccc1Nc1cc(Nc2ccc3c(c2)NC(=O)C3)ncc1C(F)(F)F,4,9
CN(c1ncccc1CNc1cc(Nc2ccc3[nH]c(=O)oc3c2)ncc1C(F)(F)F)S(C)(=O)=O,39,23
COc1ccc(-c2nc(Nc3ccc(NC(C)=O)cc3)c3[nH]cnc3n2)cn1,1,4
O=C(O)CCC(=O)Nc1ccc(S(=O)(=O)N2CCOCC2)cc1,4,.
O=C(NCCCN1CCCC1=O)c1ccc2nc(Oc3ccccc3)sc2c1,20,8
c1cn(-c2ccc(Nc3nccc(-c4cncc(N5CCOCC5)c4)n3)cc2)cn1,34,-14
COc1cc(Nc2nc(Nc3ccc(-n4ccnc4)cc3)ncc2C)cc(OC)c1OC,60*,12
Cc1cnc(Nc2ccccc2)nc1Nc1ccc(N2CCOCC2)cc1,30,28
CC(C)n1cnc2c(Nc3ccccc3)nc(Nc3ccc4ncccc4c3)nc21,52*,0
COc1cc2nc(-c3ccccc3)nc(NCCN3CCOCC3)c2cc1OC,-5,-6
O=C(Nc1ccc2[nH]ncc2c1)C1CCN(C(=O)c2ccccn2)C1 (stereo not drawn),9,1
COc1cc2nc(Nc3ccc(N4CCOCC4)cc3)nc(Nc3ccc(NC(C)=O)cc3)c2cc1OC,4,31
COc1cc(Nc2nc(Nc3ccc4c(c3)OCO4)c3[nH]cnc3n2)cc(OC)c1OC,52*,6
SMILES,ULK1 primary,ASK1 inh
O=c1c(-c2ccc(O)cc2)coc2cc(O)cc(O)c12,-3,.
O=C(NC1CC1)c1ccc(-c2nc(NCc3cccc(C(F)(F)F)c3)c3ncn(-c4ccsc4)c3n2)cc1,-19,8
NC(=O)c1ccccc1Nc1cc(NC(=O)Cc2ccc3c(c2)OCO3)ncc1C(F)(F)F,-23,19
COc1cc(Nc2nc(Nc3ccc(NC(C)=O)cc3)c3ncn(C(C)C)c3n2)cc(OC)c1OC,10,12
Fc1cc(-c2nc(Nc3cccc(Cn4ccnc4)c3)ncc2F)cc(N2CCOCC2)c1,79*,20
CNC(=O)c1ccccc1Nc1cc(NC(=O)Cc2ccccc2)ncc1C(F)(F)F,58*,-9
Oc1ccc(CCNc2nc(Nc3cnccn3)nc3c2ncn3C2CCCCC2)cc1,44*,-30
c1ccc(Nc2nc(NC3CC3)c3ncn(C4CCCCC4)c3n2)nc1,-11,1
c1ccc(OCCNc2nc(-c3ccc(N4CCOCC4)nc3)nc3c2ncn3-c2ccsc2)cc1,7,18
O=C(O)CCCC[C@H]1SC[C@H]2NC(=O)N[C@H]21,100*,.
COc1cc2nc(Nc3ccc(-n4ccnc4)cc3)nc(Nc3ccc(NC(C)=O)cc3)c2cc1OC,-28,13
CN1CCN(C(=O)c2ccc(-c3nccc(N)n3)cc2)CC1,-6,-19
C=CCOCCOc1cc(-c2cn[nH]c2)ccc1NC(=O)C1COc2ccc(OC)cc2C1 (stereo not drawn),18,69*
O=C(Nc1ccc2c(c1)OCO2)c1ccc2nc(N3CCC(N4CCOCC4)CC3)sc2c1,20,8
CCCC(=O)NC(N1CC(C)OC(C)C1)C(Cl)(Cl)Cl (stereo not drawn),2,.
Cc1ccc(-c2ncn(-c3ccc(Nc4ncc5ccc(-c6cnn(C)c6)nc5n4)cc3)n2)cn1,6,11
Cn1cc(-c2ccc3cnc(Nc4ccc(C(=O)N5CCOCC5)cc4)nc3c2)cn1,73*,-3
CNC(=O)c1ccnc(Nc2cc(Nc3ccccc3C(=O)NC)c(C(F)(F)F)cn2)c1,87*,-6
O=C(Nc1ccc(Oc2ccccc2)cc1)c1cnc(-c2ccccc2)s1,-7,11
COc1cc2nc(N3CCOCC3)nc(Nc3ccc(N4CCOCC4)cc3)c2cc1OC,-11,10
CCCNc1nc(Nc2cc(OC)c(OC)c(OC)c2)nc2nc[nH]c12,59*,-41
c1cc(-c2ccc3cnc(Nc4ccc(-n5cnc(N6CCOCC6)n5)cc4)nc3c2)c[nH]1,15,19
COc1cc(Nc2nc(Nc3nccc4ccccc34)nc3nc[nH]c23)cc(OC)c1OC,1,-8
CC(C)n1cnc2c(NCc3nc4ccccc4[nH]3)nc(Nc3ccccn3)nc21,25,1
CC(C)N(CCNC(=O)c1ccc2nc(Nc3nc4ccccc4n3C)sc2c1)C(C)C,-1,-1
SMILES,ULK1 primary,ASK1 inh
CCCNc1cc(C)nc(-c2ccc(C(=O)NC3CC3)cc2)n1,0,4
CN1CCN(c2ccc(-c3nc4ccc(C(=O)NCc5cccc(C(F)(F)F)c5)cc4s3)cc2)CC1,12,-9
COc1ccc(CC(=O)Nc2cc(Nc3ccccc3C(N)=O)c(C(F)(F)F)cn2)cc1,76*,32
O=C(NC1CC1)c1ccc2nc(-c3ccc(N4CCOCC4)nc3)sc2c1,-3,5
c1cc(Cn2cncn2)cc(Nc2nccc(-c3cncc(N4CCOCC4)c3)n2)c1,55*,1
O=C(NCC(O)c1ccc(Cl)cc1)c1cn(-c2cc3cn[nH]c3cc2F)nn1 (stereo not drawn),3,-6
C[Si](C)(C)CCOCn1nc(-c2cccc(C(=O)NCCN3CCOCC3)c2)c2cc(Nc3ccccc3Cl)ccc21,-21,8
O=C(Nc1ccc(N2CCOCC2)cc1)c1cccc(Nc2ccncc2)c1,70*,-18
COc1cc(Nc2nc(NCCOc3ccccc3)c3ncn(-c4ccccc4)c3n2)cc(OC)c1OC,9,-3
O=C(Nc1ccc(Oc2ccccc2)cc1)c1cc(N2CCc3ccccc3C2)nc2ccccc12,-2,-16
O=C(COc1ccccc1Cl)NNC(=O)c1ccco1,-2,.
Cn1cnnc1-c1ccc(Nc2nccc(-c3cc(C#N)cc(N4CCOCC4)c3)n2)cc1,-14,12
COc1ccc(-c2cc(N)ncn2)cn1,-5,2
O=C(NCCOc1ccccc1)c1ccnc(Cl)c1,-3,3
